This is an account of results in PubChem BioAssay (NCI).

Molecules are shown by their SMILES. Values joined by “and” are separate entries in the source; they are usually repeats but may differ in a detail not shown here. Equal entries are not always repeated. The panel holds about 83,000 compounds, 20% with a hit somewhere; the sample as a whole holds those more often.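 Testing used 96-well plates and a 48-hour single-concentration exposure. Example: -40 means 40% of the starting cells died.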 Active and inactive are the calls of the source. The calls were made as follows: active = growth percent below 10; inactive = the rest.

Test systems include HCT-15 colon; HT29 colon; SNB-75 CNS; SNB-19 CNS; U251 CNS; PC-3 prostate; SK-MEL-5 melanoma; UACC-62 melanoma; LOX IMVI melanoma; SK-MEL-28 melanoma; SK-MEL-2 melanoma; EKVX NSCLC; SN12C renal; UO-31 renal; TK-10 renal; ACHN renal; CAKI-1 renal; A498 renal; CCRF-CEM leukemia; MOLT-4 leukemia.
Holding throughout (test): NCI-60 one-dose screen, 48 h (100 = growth as untreated, 0 = no growth, -100 = all killed)
Conditions in all cases: 10 µM unless noted

As for `CN(C)c1ccc(/C=C(\C#N)c2ccccc2)cc1`, the growth is 26.3% (inactive) and 29.3% (inactive) and 29.4% (inactive) in the assay on HCT-15 colon; 12.4% (inactive) and 6.06% (active) and 3.67% (active) in the assay on HT29 colon; 4.23% (active) and 15.8% (inactive) with SNB-75 CNS; 61.4% (inactive) and 52.5% (inactive) and 35.8% (inactive) in the assay on SNB-19 CNS; 18.5% (inactive) and 32.3% (inactive) and 23.9% (inactive) in the assay on U251 CNS; 18.9% (inactive) and 36% (inactive) and 19.5% (inactive) in the assay on PC-3 prostate. The growth with SK-MEL-5 melanoma is 31.6% (inactive) and 26.3% (inactive) and 19.4% (inactive); with UACC-62 melanoma, 32.6% (inactive) and 21.9% (inactive) and 22.2% (inactive); in the assay on LOX IMVI melanoma, 51.1% (inactive) and 41.1% (inactive) and 42.4% (inactive); with SK-MEL-28 melanoma, 97.7% (inactive) and 70.6% (inactive) and 64.5% (inactive); with SK-MEL-2 melanoma it was -36% (active) and 11.7% (inactive) and 22.8% (inactive); in the assay with EKVX NSCLC, 53.9% (inactive) and 45.7% (inactive) and 56.9% (inactive). Besides, the growth with SN12C renal was 66.5% (inactive) and 62.2% (inactive) and 39.1% (inactive); with UO-31 renal it was 29.1% (inactive) and 53.1% (inactive) and 42.5% (inactive); with TK-10 renal it was 57.8% (inactive) and 43.1% (inactive) and 54.9% (inactive); in the assay on ACHN renal, 50.3% (inactive) and 65.3% (inactive) and 52.2% (inactive); in the assay on CAKI-1 renal, 41.1% (inactive) and 43.3% (inactive); with A498 renal it was 63.6% (inactive) and 29.8% (inactive) and 0.464% (active). Besides, the growth is -17.2% (active) and 23.6% (inactive) and 6.64% (active) in the assay with CCRF-CEM leukemia; 25.2% (inactive) and 35.6% (inactive) and 34.9% (inactive) in the assay on MOLT-4 leukemia.

Consider `COc1ccc(NC(=S)Nc2ccccn2)cc1`, for which the growth in the assay on HCT-15 colon was 98.6% (inactive); with HT29 colon, 107% (inactive); in the assay with SNB-75 CNS it was 152% (inactive); with SNB-19 CNS, 98.9% (inactive); with U251 CNS, 93.6% (inactive); in the assay with PC-3 prostate, 97.2% (inactive). For the same molecule, the growth is 98.9% (inactive) with SK-MEL-5 melanoma; 103% (inactive) with UACC-62 melanoma; 89.8% (inactive) in the assay on LOX IMVI melanoma; 110% (inactive) in the assay with SK-MEL-28 melanoma; 94.6% (inactive) in the assay with SK-MEL-2 melanoma; 96.5% (inactive) with EKVX NSCLC. The growth with SN12C renal was 100% (inactive); in the assay on UO-31 renal, 93.7% (inactive); with TK-10 renal, 102% (inactive); in the assay on ACHN renal it was 97.7% (inactive); in the assay on CAKI-1 renal, 89.3% (inactive); with A498 renal, 83% (inactive). Moreover, the growth was 90.8% (inactive) with CCRF-CEM leukemia and 91% (inactive) in the assay with MOLT-4 leukemia.

As for `OC(CSc1ccccc1)CN1CCN(c2cccc(Cl)c2)CC1` (stereo not given), the growth in the assay on HCT-15 colon was 105% (inactive) and 101% (inactive); in the assay on HT29 colon, 104% (inactive) and 96.5% (inactive); in the assay with SNB-75 CNS, 91.7% (inactive) and 102% (inactive); in the assay on SNB-19 CNS it was 100% (inactive) and 111% (inactive); with U251 CNS it was 95% (inactive) and 102% (inactive); in the assay with PC-3 prostate, 92.9% (inactive) and 97.8% (inactive). In addition, the growth with SK-MEL-5 melanoma was 97.4% (inactive) and 96.8% (inactive); with UACC-62 melanoma it was 92.2% (inactive) and 96.9% (inactive); with LOX IMVI melanoma it was 96.7% (inactive) and 96.3% (inactive); in the assay on SK-MEL-28 melanoma, 103% (inactive) and 99.1% (inactive); in the assay on SK-MEL-2 melanoma, 98.3% (inactive) and 100% (inactive); in the assay on EKVX NSCLC, 102% (inactive) and 99% (inactive). In addition, the growth in the assay with SN12C renal was 94.3% (inactive) and 103% (inactive); with UO-31 renal, 76% (inactive) and 75% (inactive); with TK-10 renal, 101% (inactive) and 112% (inactive); in the assay with ACHN renal it was 103% (inactive) and 101% (inactive); in the assay on CAKI-1 renal it was 92.2% (inactive) and 87.9% (inactive); in the assay with A498 renal it was 116% (inactive) and 89.9% (inactive). The growth was 92.5% (inactive) and 98.1% (inactive) in the assay on CCRF-CEM leukemia; 76.1% (inactive) and 94.9% (inactive) with MOLT-4 leukemia.

For `NCCSC(C[N+](=O)[O-])c1ccccc1Cl` (stereo not given), the growth was 22.4% (inactive) in the assay on HCT-15 colon; 36% (inactive) in the assay with HT29 colon; 105% (inactive) in the assay on SNB-75 CNS; 102% (inactive) in the assay on SNB-19 CNS; 77.6% (inactive) with U251 CNS; 68.1% (inactive) in the assay with PC-3 prostate. In addition, the growth in the assay with SK-MEL-5 melanoma is 85.1% (inactive); in the assay with UACC-62 melanoma, 92.6% (inactive); in the assay on LOX IMVI melanoma, 31.4% (inactive); in the assay with SK-MEL-28 melanoma, -20.5% (active); in the assay with SK-MEL-2 melanoma, 34.9% (inactive); with EKVX NSCLC, 100% (inactive). The growth with SN12C renal is 104% (inactive); in the assay with UO-31 renal it was 63.3% (inactive); with TK-10 renal, 51.8% (inactive); in the assay with ACHN renal, 107% (inactive); with CAKI-1 renal it was 99.8% (inactive); with CCRF-CEM leukemia it was 0.339% (active). Also, the growth in the assay on MOLT-4 leukemia is -32.1% (active).

For the molecule `CCCCOc1cc(C(=O)NCCN(CC)CC)c2ccccc2n1`, the growth is 96.5% (inactive) and 100% (inactive) in the assay with HCT-15 colon; 57.7% (inactive) and 92.4% (inactive) in the assay on HT29 colon; 75.2% (inactive) and 88.9% (inactive) in the assay with SNB-75 CNS; 90.1% (inactive) and 91.9% (inactive) in the assay with SNB-19 CNS; 83.4% (inactive) and 92.2% (inactive) in the assay on U251 CNS; 73.9% (inactive) and 96% (inactive) in the assay on PC-3 prostate. The growth was 86.4% (inactive) and 94.5% (inactive) with SK-MEL-5 melanoma; 95.6% (inactive) and 90.1% (inactive) with UACC-62 melanoma; 88.4% (inactive) and 110% (inactive) in the assay on LOX IMVI melanoma; 102% (inactive) and 104% (inactive) in the assay on SK-MEL-28 melanoma; 120% (inactive) and 99.6% (inactive) in the assay with SK-MEL-2 melanoma; 74.9% (inactive) with EKVX NSCLC. Further, the growth with UO-31 renal was 59.1% (inactive) and 78% (inactive); in the assay with TK-10 renal, 100% (inactive); with ACHN renal, 90.1% (inactive) and 99.7% (inactive); in the assay on CAKI-1 renal it was 73.6% (inactive) and 92.8% (inactive); in the assay with A498 renal, 81.1% (inactive) and 95.4% (inactive); in the assay on CCRF-CEM leukemia, 89.4% (inactive). In addition, the growth in the assay with MOLT-4 leukemia was 98% (inactive) and 101% (inactive).

`CC(=O)Nc1ccc(O)cc1`: the growth in the assay on HCT-15 colon was 103% (inactive) and 109% (inactive) and 105% (inactive); with HT29 colon, 99.8% (inactive) and 96.8% (inactive) and 108% (inactive); in the assay with SNB-75 CNS, 99.8% (inactive) and 91.8% (inactive) and 104% (inactive); with SNB-19 CNS, 101% (inactive); in the assay with U251 CNS it was 102% (inactive) and 106% (inactive) and 107% (inactive); with PC-3 prostate, 90.4% (inactive) and 136% (inactive) and 97.6% (inactive). Also, the growth was 98% (inactive) and 113% (inactive) and 112% (inactive) with SK-MEL-5 melanoma; 99.9% (inactive) and 102% (inactive) and 106% (inactive) with UACC-62 melanoma; 103% (inactive) and 101% (inactive) and 106% (inactive) in the assay on LOX IMVI melanoma; 114% (inactive) and 66.2% (inactive) and 125% (inactive) in the assay on SK-MEL-28 melanoma; 95.7% (inactive) and 81.9% (inactive) and 108% (inactive) with SK-MEL-2 melanoma; 95% (inactive) and 101% (inactive) and 113% (inactive) with EKVX NSCLC. Further, the growth was 84.3% (inactive) and 98% (inactive) and 90% (inactive) in the assay on UO-31 renal; 87.4% (inactive) and 69.9% (inactive) and 101% (inactive) in the assay with TK-10 renal; 100% (inactive) and 104% (inactive) with ACHN renal; 98% (inactive) and 94.4% (inactive) and 101% (inactive) with CAKI-1 renal; 100% (inactive) and 102% (inactive) and 94.1% (inactive) in the assay on A498 renal; 88.7% (inactive) and 108% (inactive) with CCRF-CEM leukemia. Also, in the assay on MOLT-4 leukemia, the growth is 102% (inactive) and 100% (inactive).

Take `CCC(=O)C(CC)c1cccc(OC)c1` (stereo not given): the growth with HCT-15 colon is 103% (inactive); in the assay with HT29 colon, 103% (inactive); with SNB-75 CNS, 76.7% (inactive); in the assay with SNB-19 CNS, 111% (inactive); in the assay on U251 CNS, 99.4% (inactive); in the assay with PC-3 prostate, 98.8% (inactive). Also, the growth in the assay with SK-MEL-5 melanoma was 101% (inactive); in the assay with UACC-62 melanoma, 108% (inactive); in the assay on LOX IMVI melanoma, 100% (inactive); in the assay on SK-MEL-28 melanoma, 106% (inactive); in the assay on SK-MEL-2 melanoma it was 116% (inactive); with EKVX NSCLC, 106% (inactive). Moreover, the growth with UO-31 renal is 89.9% (inactive); in the assay with TK-10 renal, 101% (inactive); with ACHN renal, 106% (inactive); with CAKI-1 renal it was 94.4% (inactive); in the assay with A498 renal, 87.8% (inactive); with CCRF-CEM leukemia it was 93.8% (inactive). Further, the growth in the assay on MOLT-4 leukemia was 98.4% (inactive).

On to `CN(C)c1ccc2nc3ccc(N)cc3[n+](-c3ccccc3)c2c1`, for which the growth in the assay with HCT-15 colon was 90.7% (inactive) and 18.7% (inactive); with HT29 colon it was 32.5% (inactive) and 24.4% (inactive); with SNB-75 CNS, 18.6% (inactive) and 52.4% (inactive); in the assay with SNB-19 CNS it was 12.3% (inactive) and 21.1% (inactive); with U251 CNS it was 16% (inactive) and 3.13% (active); in the assay with PC-3 prostate it was 22.2% (inactive) and 7.58% (active). In addition, the growth in the assay with SK-MEL-5 melanoma was -5.68% (active) and -77.7% (active); with UACC-62 melanoma, 17% (inactive) and 13.4% (inactive); in the assay with LOX IMVI melanoma it was 28% (inactive) and 6.03% (active); in the assay with SK-MEL-28 melanoma it was 37.6% (inactive) and 30.9% (inactive); in the assay on SK-MEL-2 melanoma, 58.2% (inactive); with EKVX NSCLC, 27.8% (inactive) and 12.6% (inactive). The growth in the assay with SN12C renal is 6.72% (active) and -36.4% (active); with UO-31 renal, 62.1% (inactive) and 31% (inactive); in the assay with ACHN renal it was 73.5% (inactive) and 30.8% (inactive); in the assay on CAKI-1 renal, 94.2% (inactive) and -40.5% (active); in the assay on A498 renal, 67.5% (inactive) and 41.8% (inactive); in the assay with CCRF-CEM leukemia, 24.6% (inactive) and 13.7% (inactive). The growth in the assay on MOLT-4 leukemia was 23% (inactive) and 0.316% (active).
